An excerpt weighted towards active compounds, which were near 21% of everything screened.
IL1B secr inh: inhibitors of inflammasome signaling (IL-1 beta secretion); THP-1 LPS/ATP IL-1B secretion, AlphaLISA, 16 h; active compounds read low; activity change, % at 57.5 µM; 360,000 tested, 4.7% active; AID 743279; in the data active = activity change below about -50%; inconclusive = mostly about -30% to -49%; note: % is set by controls: 0 for no effect and ±100 for the full control effect
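THP-1 cells pretreated 1 hr with compounds (up to 57.5 uM final), then stimulated with LPS (250 ng/mL final) plus ATP (1.25 mM final); secreted IL-1B measured by AlphaLISA after 16 hr, decreased signal indicating inhibition.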
ClpP mod: qHTS Assay for Activators of ClpP; Potency, µM (top dose mostly 57.5 µM), for the others: top-dose activity change, negative = active; ATP-dependent Clp protease proteolytic subunit (Bacillus subtilis (strain 168)), P80244; AID 651965, 2013; purified B. subtilis ClpP, FRET peptide cleavage, 20 min; 340,000 tested, 1.9% active; active = well fitted falling curve with a large enough effect; inconclusive = small, poorly fitted or top-dose-only effect; inactive = no such curve, though single readings can be large or run the other way; note: potency is the fitted concentration of half-maximal effect; the source files actives as falling curves though it sought activators and does not explain the sign; nearly all actives have a fitted effect of over 65% in size
Target sequence (P80244 whole entry, looked up): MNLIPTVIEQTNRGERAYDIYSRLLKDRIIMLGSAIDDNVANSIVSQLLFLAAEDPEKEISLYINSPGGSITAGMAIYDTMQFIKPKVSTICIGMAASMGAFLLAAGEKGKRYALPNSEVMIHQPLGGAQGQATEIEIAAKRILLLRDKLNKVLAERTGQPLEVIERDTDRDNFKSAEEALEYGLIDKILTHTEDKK
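ClpP 10 microg/mL final, pH 8 Tris/KCl buffer with BSA, glycerol, Tween-20; compound pinned in; FRET-FV substrate; RT 20 min; Ex320/Em430; ΔFRET vs ADEP 5.8 microM, DMSO, no enzyme.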
TDP1 cell CPT: growth inhibition of DT40 Tdp1-/-;hTDP1 cells with camptothecin (screen for TDP1 inhibitors); chicken DT40 Tdp1-/-;hTDP1 cells + 20 nM CPT, ATP luminescence, 48 h; 420,000 tested, 12% active; Potency, µM (series often up to 46.2 µM), for the others: top-dose activity change, negative = growth inhibition, hits mostly inhibitors; AID 686979; note: potency is the fitted concentration of half-maximal effect; % is set by controls: 0 for no effect and ±100 for the full control effect; nearly all actives have a fitted effect of over 55% in size
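Chicken DT40 Tdp1-/- cells stably complemented with human TDP1 were seeded at 400 cells/well in medium containing 20 nM camptothecin, exposed to pin-transferred compounds, and grown at 37 °C for at least 48 hr. Viability was read as ATP luminescence.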
DRD3 agonist: D3 dopamine receptor (human) agonism; P35462; D3R DiscoveRx beta-arrestin cells, luminescence, 90 min; max activation, %; 410,000 tested, 0.58% active; AID 652048; in the data active = max activation above about 30%; note: 0% is about no effect
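Cells at 1500/well, incubated overnight, then treated with pinned compounds (dopamine as control) for 90 min at 37 degrees C. DiscoveRx reagent added for 30 - 60 minutes at room temperature; luminescence read.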
DT40 TDP1 no CPT: qHTS for Inhibitors of human tyrosyl-DNA phosphodiesterase 1 (TDP1): qHTS in cells in absence of CPT | DT40 Tdp1-/- hTDP1 cells, no CPT, ATP luminescence, 48 h | Potency, µM (top dose mostly 46.2 µM), inactives show at the top dose activity change, negative = growth inhibition, usual class: inhibitors | 420,000 tested, 15% active | AID 686978, 2013; note: potency is the fitted concentration of half-maximal effect; % is set by controls: 0 for no effect and ±100 for the full control effect; nearly all actives have a fitted effect of over 55% in size
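Luminescent ATP content (CellTiter-Glo) served as the growth readout. Knockout chicken DT40 cells expressing human TDP1 were exposed to compounds without camptothecin for a minimum 48 hr at 37 °C.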
D3 antag: D3 dopamine receptor (human) antagonism. P35462. 360,000 tested, 2.5% active. max response, negative = inhibition, %. D3R cells, DiscoveRx beta-arrestin luminescence, antagonist mode; active compounds read low; in the data active = max response below about -50%; inconclusive = no clear call, values can overlap the other calls; note: % is set by controls: 0 for no effect and ±100 for the full control effect
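Cells plated overnight at 1500 cells/well, then exposed to library compounds with dopamine controls for 90 minutes at 37 degrees C. DiscoveRx reagent added for 30–60 minutes at room temperature; luminescence read, quantitative HTS format.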
* = called active by the depositor; ? = inconclusive; / = no result given. Unless noted, calls come from the whole dose curve; as a rule, active = well fitted inhibition curve with a large enough effect; inconclusive = small, poorly fitted or top-dose-only effect; inactive = flat fitted curve, though single readings scatter.

SMILES	IL1B secr inh	ClpP mod	TDP1 cell CPT	DRD3 agonist	DT40 TDP1 no CPT	D3 antag
Cc1ccc(NC(=S)N(CCCN2CCC(C)CC2)Cc2ccco2)cc1C	-78*	-2%	?	-34	?	-52*
COCC(=O)N1CCC2(CC1)CN(Cc1ccc(C#N)cc1)C2	/	/	-48%	/	-55%	/
COc1ccc2oc(C(=O)OCC(=O)N3CCCCC3)c(C)c2c1	-12	/	-20%	-10	-4%	-1
O=C(CCNc1cc(Cl)cc(Cl)c1)c1ccco1	18	-2%	13µM*	-1	13µM*	8
Cc1nn(CC(=O)c2ccc3c(c2)OCCO3)c(=O)c(C#N)c1C	2	/	-2%	3	-9%	-5
Cc1ccc(S(=O)(=O)NCc2ccccc2)cc1	0	0%	?	9	?	10
CCOc1ccc(S(=O)(=O)N2CCCCC2)cc1NC(=O)C1CCCC1	8	2%	-30%	2	?	9
Cc1nn2c(=O)cc(COC(=O)c3ccc(NC(=O)c4cccs4)cc3)nc2s1	/	5%	16µM*	4	15µM*	/
COc1ccc(NC(=O)c2c(NC(=O)c3cccc(C)c3)sc3c2CCCC3)cc1	/	-4%	-1%	-14	-14%	/
O=C(Cn1[nH]c(=O)c2ccccc2c1=O)NC1CCN(Cc2ccccc2)CC1	40	-7%	?	-8	-11%	-72*
O=C(O[C@H]1[C@H](Cc2ccccc2)NS(=O)(=O)[C@H]2CC3C=C[C@]12O3)c1ccc(Br)cc1	/	-2%	?	/	?	/
Cn1cnc(S(=O)(=O)N2CCC(C(=O)Nc3ccc(Cl)c(C(F)(F)F)c3)CC2)c1	/	2%	16µM*	10	13µM*	/
O=C(NC(=S)NC(CO)c1ccccc1)c1ccc(F)cc1 (stereo not drawn)	?	0%	-27%	-7	31%	1
Cc1ccc(-c2nnn(CC(=O)NC(=O)NC3CCCCC3)n2)cc1	?	1%	?	2	?	14
CC(=O)NC(c1ccccc1)c1nc(-c2ccc3ccccc3c2)cs1 (stereo not drawn)	-21	6%	16µM*	-3	?	0
Cc1ccc(CNC(=O)CN2CCN(Cc3ccc(F)cc3)C2=O)cc1	/	0%	-5%	-8	-24%	/
Cn1c(OCc2cccnc2)nc2c1c(=O)n(Cc1ccc(Br)cc1)c(=O)n2C	-53*	1%	?	9	?	-4
O=C(NNC(=O)c1csc(-c2cnccc2C(F)(F)F)n1)c1ccc(C(F)(F)F)cc1	99	0%	?	-4	16µM*	3
CC(C)(C)OC(=O)N1CCC(c2c(C(=O)N3CCN(C4CCCCC4)CC3)cnn2-c2ccc(F)cc2)CC1	6	-1%	-18%	-1	10%	-5
O=C(NCc1ccccc1)NC1CC2CCC(C1)N2Cc1ccco1 (stereo not drawn)	3	1%	10%	-4	-20%	-12
COc1ccccc1-c1ccc2c(c1)O[C@@H](CN(C)C(=O)Nc1cccc(F)c1)[C@H](C)CN([C@H](C)CO)S2(=O)=O	-26	4%	?	1	?	11
CN(C)CC(C(=O)c1ccccc1)c1ccccc1 (stereo not drawn)	-101*	-4%	1.2µM*	-22	1.5µM*	-51*
Cc1ccc(C(=O)C(C)OC(=O)c2cc3cc([N+](=O)[O-])ccc3oc2=O)cc1 (stereo not drawn)	28	0%	-2%	-7	-2%	-99*
O=C(c1ccc(F)cc1)N1CCC(C(=O)N(Cc2ccccc2)c2ccccc2)CC1	-2	-1%	23µM*	-1	18µM*	-1
